# Hits are enriched below; roughly 19% of the tested compounds scored in any of these assays.
# KB-V1 cytotox = KB-V1 MDR subline cytotoxicity. KB-V1 MDR cells viability, CellTiter-Glo, 72 h. Potency, µM (series often up to 46.1 µM), usual class: cytotoxic. actives 3.4% (n = 400,000); note: nearly all actives have a fitted effect of over 60% in size
#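 Following 72 h at 37 degrees C with compound, KB-V1 cell viability was read by CellTiter-Glo luminescence, medium being phenol-red-free DMEM plus 10% FBS; concentration-response parameters came from normalized, curve-fitted qHTS data.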
# DT40 TDP1 no CPT = qHTS for Inhibitors of human tyrosyl-DNA phosphodiesterase 1 (TDP1): qHTS in cells in absence of CPT; DT40 Tdp1-/- hTDP1 cells, no CPT, ATP luminescence, 48 h; Potency, µM (titrated, usually from 46.2 µM), without a hit: at the highest dose activity change, negative = growth inhibition, most hits filed as inhibitors; actives 15% (n = 420,000); AID 686978, 2013; note: nearly all actives have a fitted effect of over 55% in size
#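 Growth kinetics read by CellTiter-Glo luminescence after ≥48 hr at 37 °C. Cells: DT40 Tdp1-/- stably carrying human TDP1, 400 per well, compound exposure in the absence of CPT (DMSO vehicle).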
# DT40 TDP1 CPT = DT40-hTDP1 cell growth loss with CPT; chicken DT40 Tdp1-/-;hTDP1 cells + 20 nM CPT, ATP luminescence, 48 h; Potency, µM (highest dose often 46.2 µM), inactives show at the top dose activity change, negative = growth inhibition, usual class: inhibitors; actives 12% (n = 420,000); AID 686979; note: nearly all actives have a fitted effect of over 55% in size
#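 Chicken DT40 Tdp1-/- cells complemented with human TDP1, 400 cells/well, exposed to compounds plus 20 nM camptothecin for at least 48 h at 37 C; viability read as ATP content by CellTiter-Glo luminescence.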
# HT1080NT lethal = kills 2HG-producing HT-1080-NT fibrosarcoma cells; HT-1080-NT fibrosarcoma viability, CellTiter-Glo ATP luminescence, 48 h; Potency, µM (doses to about 46.1 µM), for inactives: at the highest dose activity, negative = less viability, actives largely listed as cytotoxic; actives 1.6% (n = 360,000);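 note: NT is the 2HG producing partner of a matched IDH1 knockdown line; 0% = DMSO-treated cells and -100% = media-only wells without cells; nearly all actives have a fitted effect of over 55% in size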
#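 HT-1080-NT; 750 cells/well; 5% FBS RPMI; 48 h compound, 37 degrees C; CellTiter-Glo luminescence; curve fitting and curve-class assignment.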
# HT1080 IDH1KD tx = toxicity to HT-1080 IDH1 knockdown cells (counter line) | HT-1080 IDH1 knockdown viability, ATP luminescence, 48 h | Potency, µM (doses to about 46.1 µM), inactives show top-dose activity, negative = toxicity, usual class: cytotoxic | actives 2% (n = 360,000) | AID 686971;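 note: 0% = DMSO wells and -100% = cell-free medium wells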
#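 CellTiter-Glo luminescence after 48 h compound exposure at 37 degrees C of IDH1-knockdown HT-1080 cells in 5% FBS RPMI. %Activity scaled between DMSO wells and cell-free media wells, with curves fitted and assigned curve classes.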
# KB-3-1 cytotox = KB-3-1 parental cell cytotoxicity | KB-3-1 viability, CellTiter-Glo ATP luminescence, 72 h | Potency, µM (doses to about 46.1 µM), actives largely listed as cytotoxic | actives 1.4% (n = 400,000); note: nearly all actives have a fitted effect of over 60% in size
#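 Cells are dispensed, compounds pinned in, plates held at 37 °C for 72 h, then CellTiter-Glo is added and luminescence read after 10 minutes. Cell line: parental KB-3-1 in phenol-red-free DMEM, 10% FBS.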
# An asterisk follows results filed as active; i = inactive; ? = inconclusive; . = not tested or not shown; ! = not confirmed by another sample; [ ] = remark or other dose. Calls come from the whole dose curve; as a rule, active = well fitted curve in the direction sought with a large enough effect; inconclusive = small, poorly fitted or top-dose-only effect, or another doubt; inactive = no such curve, though single readings can be large; an effect the other way counts as inactive or inconclusive. Unless noted, % is set by controls: 0 for no effect and ±100 for the full control effect; potency is the fitted concentration of half-maximal effect.
SMILES,KB-V1 cytotox,DT40 TDP1 no CPT,DT40 TDP1 CPT,HT1080NT lethal,HT1080 IDH1KD tx,KB-3-1 cytotox
O=C(C[C@H]1CC[C@@H](NS(=O)(=O)c2ccccc2)[C@@H](CO)O1)NCc1ccc(Cl)c(Cl)c1,i,21µM*,21µM*,-11%,-11%,i
O=C(Nc1cccc(O)c1)c1cc(-c2ccccc2Cl)on1,i,-5%,-15%,-10%,-16%,i
Clc1ccc(-n2ncc3c(NCCN4CCOCC4)ncnc32)cc1,i,?,7%,-22%,-29%,i
C=C(C)Cn1c(=O)c2c(nc3n2CCN3c2cccc(Cl)c2C)n(C)c1=O,?,?,?,-9%,-12%,i
Cc1ccc(CNC(=O)c2nc(-c3ccc(Cl)cc3)n3c2CCCCC3)cc1,i,18µM*,?,.,.,i
CCCCn1c(=NC(=O)c2cccnc2)c(C#N)cc2c(=O)n3cccc(C)c3nc21,?,?,-3%,3%,3%,i
COc1ccc(-c2noc(N3CCC(C(=O)Nc4cccc(C)c4C)CC3)n2)cc1,.,15µM*,?,.,.,.
CCC(C)NCC(=O)Nc1cc(S(=O)(=O)N(CC)c2ccccc2)ccc1Cl (configuration not stated),i,23µM*,21µM*,-20%,-12%,?
N#C/C(=C/c1ccc(N2CCCCCC2)o1)c1cccc(F)c1,15µM*,21µM*,?,11µM*,6.3µM*,i
COc1ccc(NC(=O)C2=C(C)C(=O)OC23CCC(C)CC3)c(OC)c1 (configuration not stated),i,?,?,-1%,3%,i
CCN1CCN(c2nc(N(C)c3ccccc3)nc(N)c2[N+](=O)[O-])CC1,i,-26%,9%,-4%,-5%,i
CCNc1nc(C#N)nc(Nc2ccccc2)n1,i,11µM*,?,.,.,?
O=C(NCCNc1ccnc2cc(Cl)ccc12)c1ccccc1F,i,4.1µM*,6.5µM*,-6%,-2%,?
CC1CCN(S(=O)(=O)c2ccc(NC(=O)CN3CCCC3)cc2)CC1,i,-29%,-4%,-4%,-1%,i
COc1ccc(C2=Nc3ccccc3N(C(=O)c3ccc4c(c3)OCO4)C2C(=O)Nc2c(C)cccc2C)cc1 (configuration not stated),i,?,?,0%,5%,i
CCN(c1ccccc1)S(=O)(=O)c1ccc(Cl)c(NC(=O)COC(=O)C2CC2C)c1 (configuration not stated),i,-12%,6%,-1%,-7%,i
Cn1cccc1C(=O)N1CCC[C@@]2(CCN(c3ccccc3)C2)C1,.,26µM*,?,.,.,.
OC[C@@H]1CN(Cc2ccc(Cl)cc2)C[C@H](n2cnc3c(NC4CCC4)ncnc32)O1,i,?,?,25%,18%,i
Cc1nc2c(-c3ccc(F)cc3)cnn2c(N)c1-c1ccc(F)cc1,?,4.6µM*,21µM*,3%,0%,i
N#Cc1c(N)oc(-c2ccccc2)c1-c1ccccc1,i,-13%,-6%,0%,1%,i
O=C(O)CCCCCCCCc1cn(Cc2ccc(C(=O)c3ccccc3)cc2)nn1,9.2µM*!,4.1µM*,3.7µM*,3.7µM*,4.6µM*,4.6µM*!
Cc1cc2oc3c(c(=O)c2cc1C)C(c1ccc(C(C)C)cc1)N(CCCN1CCOCC1)C3=O (configuration not stated),i,?,21µM*,-1%,-2%,i
Cc1ccccc1CN(C)CC(=O)Nc1ccccc1-c1ccccc1,?,?,-18%,9%,0%,i
O=C(CSc1ccc2nnc(-c3cccnc3)n2n1)c1ccccc1,i,-27%,2%,5%,-5%,i
COc1ccc(-c2cc(C(F)(F)F)nc(SCC(=O)N(C)Cc3cnn(C)c3C)n2)cc1OC,i,16µM*,16µM*,13%,15%,?
SMILES,KB-V1 cytotox,DT40 TDP1 no CPT,DT40 TDP1 CPT,HT1080NT lethal,HT1080 IDH1KD tx,KB-3-1 cytotox
Cc1cccc(C)c1NCc1nnc(SCC(=O)Nc2nc(-c3ccccc3)cs2)n1-c1ccccc1,?,2.3µM*,2.1µM*,-2%,1%,?
COc1ccc(-c2n[nH]c(=S)n2-c2ccc(C)cc2)cc1OC,i,-19%,9%,3%,4%,i
O=P(CCCCCCCCCP(=O)(c1ccccc1)c1ccccc1)(c1ccccc1)c1ccccc1,15µM*,8.2µM*,7.3µM*,18µM*,23µM*,?
COc1ccccc1NC(C)C(=O)Nc1ccc(C(C)=O)cc1 (configuration not stated),?,21µM*,?,5%,-4%,i
COCC(C)NCc1cc2ccc(OC)cc2nc1N1CCN(c2ccc(F)cc2)CC1 (configuration not stated),.,13µM*,-6%[9.04 µM],.,.,.
CC(=O)c1c(C)oc2c(Cl)cc(NS(=O)(=O)c3ccc(Cl)cc3)cc12,?,.,.,.,.,i
Cc1ccccc1OCc1nc2ccccc2c(=O)n1/N=C/c1cn[nH]c1-c1ccc(Br)cc1,7.3µM*,?,?,-3%,-3%,?
Cc1c(NS(=O)(=O)c2cccc(C(=O)NCc3cccc(Cl)c3)c2)c(=O)n(-c2ccccc2)n1C,?,0%,4%,6%,8%,i
CCOC(=O)c1sc(N(Cc2ccccc2)C(=O)CSc2nnc(C3CC3)n2N)nc1C,?,?,?,-5%,?,i
CCOc1ccc2nc(NC(=O)CN3CCC(n4nnc5cc(C(F)(F)F)ccc54)CC3)sc2c1,i,23µM*,15µM*,-20%,?,i
CN(C)CCCCOc1ccc(Br)cc1Cl,i,?,?,?,?,i
CCOc1ccc(N(CC(=O)Nc2ccc(C)c(C)c2)S(=O)(=O)c2c(C)noc2C)cc1,?,10µM*,9.2µM*,.,.,?
CCOC(=O)CSc1ccc2ccccc2n1,i,-14%,-8%,2%,4%,i
COc1cc(-c2cnc3c(NC=O)cc(-c4ccc(N5CCN(C)CC5)cc4)cn23)cc(OC)c1OC,?,3.7µM*,3.3µM*,-5%,?,?
CC(CCc1ccccc1)NC(=O)c1nnc(Cc2ccc(Cl)cc2)o1 (configuration not stated),i,?,29µM*,0%,-8%,i
